Measured values taken from PubChem BioAssay (Tox21).
Inconclusive results are not listed. Where a call stands in place of a potency, no number is given. Active and inactive are the calls of the source. Unless noted, calls come from the whole dose curve; as a rule, active = well fitted curve in the direction sought with a large enough effect in the repeat runs; inconclusive = weak or mixed curves; inactive = no such curve, though single readings can be large; an effect the other way counts as inactive or inconclusive.

Tests used:
[1] = qHTS assay to identify aromatase inhibitors - cell viability counter screen (AID 743084);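 note: cells stimulated with testosterone during compound exposure; nearly all actives have a fitted effect of over 55% in size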; note: potency is the fitted concentration of half-maximal effect
[2] = qHTS assay to identify small molecule that activate the aryl hydrocarbon receptor (AhR) signaling pathway - cell viability counter screen (AID 743086);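 note: HepG2 liver cells carrying the AhR DRE luciferase reporter; series mostly up to about 70 µM; nearly all actives have a fitted effect of over 45% in size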
Procedure, shortened: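 HepG2-AhR-luc (HG2L7.5c1) cells, 4000/well, were preincubated 5 h at 37C, exposed to compound in qHTS format for 24 hr at 37C, then given CellTiter-Fluor for 30 min; viability was read as fluorescence in the reporter wells.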

[3] = qHTS assay to identify small molecule antagonists of the peroxisome proliferator-activated receptor gamma (PPARg) signaling pathway - cell viability counter screen (AID 743194); details: Potency: co-treated with 50 nM rosiglitazone; note: nearly all actives have a fitted effect of over 55% in size
Procedure, shortened: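 PPARg-UAS-bla HEK293H cells were plated, rested 5 h at 37 C, then treated with compounds plus rosiglitazone (50 nM final) for 17 h at 37 C; viability was then read by CellTiter-Glo luminescence after 30 min at room temperature.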

[4] = qHTS assay for small molecule agonists of the antioxidant response element (ARE) signaling pathway - cell viability counter screen (AID 743203; calls by dose curve; note: nearly all actives have a fitted effect of over 55% in size)
Procedure, shortened: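 Seeded at 2,000 cells/well, ARE-bla HepG2 cells were incubated 5 hrs before compound addition. After 16 hrs of treatment at 37C with 5% CO2, CellTiter-Glo reagent was added and luminescence read 30 min later.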

[5] = qHTS assay for small molecule activators of the heat shock response signaling pathway - cell viability counter screen (AID 743209); note: nearly all actives have a fitted effect of over 50% in size
Procedure, shortened: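 First, HSE-bla HeLa cells were seeded at 1500 cells/well and kept overnight at 37 C. Next, compounds were pinned in and incubated 5 h. After the FRET substrate step, CellTiter-Glo was added and luminescence read 30 min later.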

[6] = qHTS assay for small molecule activators of the heat shock response signaling pathway (AID 743210; active = well fitted activation curve with a large enough effect in the signal ratio in the repeat runs, with a control signal flat, not every such curve was filed as active; the % refers to the signal ratio;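 note: HeLa cells with beta-lactamase reporter driven by heat shock elements; series mostly up to about 63 µM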)
Procedure, shortened: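 Reporter gene assay: HeLa cells stably bearing an HSE-bla construct, compound treatment 5 h at 37 C, LiveBLAzer substrate 2.5 h at RT, fluorescence intensity.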

[7] = qHTS assay to identify small molecule agonists of the peroxisome proliferator-activated receptor delta (PPARd) signaling pathway - cell viability counter screen (AID 743211); note: nearly all actives have a fitted effect of over 55% in size
Procedure, shortened: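 HEK293H PPARd-bla, 3000 cells/well; 5 h preincubation 37C/5% CO2; cpd in DMSO, 17 h 37C; B/G FRET substrate 2 h RT; CellTiter-Glo 30 min RT, luminescence.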

[8] = biological target: Peroxisome proliferator-activated receptor delta (Homo sapiens) (UniProt Q03181); assay: qHTS assay to identify small molecule agonists of the peroxisome proliferator-activated receptor delta (PPARd) signaling pathway (AID 743212; calls by dose curve)
Procedure, shortened: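 A PPARd-bla HEK293H line with beta-lactamase under an Upstream Activator Sequence is treated with compounds at 37 C. Substrate loading for 2 h at room temperature precedes the fluorescence measurement.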

[9] = qHTS assay to identify small molecule antagonists of the peroxisome proliferator-activated receptor delta (PPARd) signaling pathway - cell viability counter screen (AID 743213); note: nearly all actives have a fitted effect of over 50% in size
Procedure, shortened: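 In this counter screen, HEK293H cells carrying a UAS-beta-lactamase reporter are co-treated with test compounds and 300 nM L165041 (final) for 17 h at 37 C; cell viability is quantified by CellTiter-Glo luminescence.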

[10] = biological target: Peroxisome proliferator-activated receptor delta (Homo sapiens) (UniProt Q03181); assay: qHTS assay to identify small molecule antagonists of the peroxisome proliferator-activated receptor delta (PPARd) signaling pathway (AID 743215; active = well fitted inhibition curve with a large enough effect in the signal ratio in the repeat runs, not every such curve was filed as active; the % refers to the signal ratio;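 note: cells stimulated with agonist L165041 at 300 nM final during compound exposure; series mostly up to about 62 µM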)
Procedure, shortened: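 Inhibition of L165041-driven (300 nM final) PPARd signaling is scored in HEK293H UAS-bla cells. Exposure lasts 17 h at 37 C; beta-lactamase activity is then read by FRET substrate fluorescence after 2 h at room temperature.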

[11] = qHTS assay to identify small molecule agonists of the farnesoid-X-receptor (FXR) signaling pathway - cell viability counter screen (AID 743218); note: nearly all actives have a fitted effect of over 45% in size
Procedure, shortened: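 Cytotoxicity counter-screen run in parallel, same wells: FXR-UAS-bla HEK 293T cells dosed 16 h at 37 C, viability read by CellTiter-Glo luminescence after 30 min at room temperature.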

[12] = biological target: Bile acid receptor (Homo sapiens) (UniProt Q96RI1); assay: qHTS assay to identify small molecule agonists of the farnesoid-X-receptor (FXR) signaling pathway (AID 743220; active = well fitted activation curve with a large enough effect in the signal ratio in the repeat runs, not every such curve was filed as active; the % refers to the signal ratio)
Procedure, shortened: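 Beta-lactamase reporter under UAS control in GeneBLAzer FXR HEK 293T cells (5000/well) measured with LiveBLAzer FRET substrate after 2 h at room temperature. Compound exposure lasted 16 h at 37C.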

[13] = qHTS assay to identify small molecule antagonists of the farnesoid-X-receptor (FXR) signaling pathway - cell viability counter screen (AID 743221; active = well fitted cell-killing curve with a large enough effect in the repeat runs, not every such curve was filed as active; note: nearly all actives have a fitted effect of over 50% in size)
Procedure, shortened: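 Luminescence from CellTiter-Glo measures cytotoxicity in GeneBLAzer FXR-UAS-bla HEK 293T cells. Cells were exposed to compounds with 50 uM chenodeoxycholic acid (final) for 16 h at 37 C, in wells also used for the reporter readout.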

[14] = biological target: Vitamin D3 receptor (Homo sapiens) (UniProt P11473); assay: qHTS assay to identify small molecule agonists of the vitamin D receptor (VDR) signaling pathway (AID 743222; calls by dose curve)
Procedure, shortened: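 Quantitative HTS agonist-mode screen: compounds in DMSO were pin-transferred onto VDR-bla cells and incubated 16 h at 37C, 5% CO2. Reporter activity was detected with LiveBLAzer B/G FRET substrate after 2 h at room temperature.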

[15] = biological target: Vitamin D3 receptor (Homo sapiens) (UniProt P11473); assay: qHTS assay to identify small molecule antagonists of the vitamin D receptor (VDR) signaling pathway (AID 743223; active = well fitted inhibition curve with a large enough effect in the signal ratio in the repeat runs, not every such curve was filed as active; the % refers to the signal ratio)
Procedure, shortened: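 Antagonist mode uses 1alpha,25-dihydroxyvitamin D3 at 3 nM final as stimulus. VDR-bla cells receive compounds in DMSO, incubate 16 h at 37C, then a beta-lactamase FRET substrate for 2 h at room temperature before fluorescence measurement.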

[16] = qHTS assay for small molecule agonists of the antioxidant response element (ARE) signaling pathway (AID 743202; active = well fitted activation curve with a large enough effect in the signal ratio in the repeat runs, not every such curve was filed as active; the % refers to the signal ratio)
Procedure, shortened: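 Compounds delivered in DMSO to ARE-bla HepG2 cells (2,000 cells/well, pre-incubated 5 h) and left 16 h at 37 C. LiveBLAzer B/G FRET substrate then added for 2 h at RT before fluorescence reading.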

[17] = biological target: Peroxisome proliferator-activated receptor gamma (Homo sapiens) (UniProt P37231); assay: qHTS assay to identify small molecule antagonists of the peroxisome proliferator-activated receptor gamma (PPARg) signaling pathway (AID 743191; calls by dose curve; note: series mostly up to about 63 µM; nearly all actives have a fitted effect of over 30% in size)
Procedure, shortened: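 GeneBLAzer PPARg UAS-bla HEK293H cells carrying a UAS-driven beta-lactamase reporter were plated at 3000 cells/well, preincubated 5 h at 37C, then given compound for 17 h at 37C; LiveBLAzer B/G FRET substrate was read after 1 h at room temperature.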

[18] = biological target: Bile acid receptor (Homo sapiens) (UniProt Q96RI1); assay: qHTS assay to identify small molecule antagonists of the farnesoid-X-receptor (FXR) signaling pathway (AID 743217; active = well fitted inhibition curve with a large enough effect in the signal ratio in the repeat runs, not every such curve was filed as active; the % refers to the signal ratio)
Procedure, shortened: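 Antagonist mode against 50 uM (final) chenodeoxycholic acid stimulation in FXR-bla HEK 293T cells, 16 h at 37 °C. Inhibition detected as reduced beta-lactamase activity via LiveBLAzer B/G FRET fluorescence after 2 h at room temperature.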

[19] = biological target: Aryl hydrocarbon receptor (Homo sapiens) (UniProt P35869); assay: qHTS assay to identify small molecule that activate the aryl hydrocarbon receptor (AhR) signaling pathway (AID 743085);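 note: HG2L7.5c1 human HepG2 liver cells with stably integrated DRE-driven firefly reporter; series mostly up to about 70 µM; nearly all actives have a fitted effect of over 15% in size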
Procedure, shortened: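 Cell line HG2L7.5c1 (human hepatoma, 20× DRE-luc). Plated, 5 h 37C, compound/DMSO added, 24 h 37C. CellTiter-Fluor 30 min 37C → fluorescence; then ONE-Glo 30 min RT → luminescence.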

[20] = biological target: Peroxisome proliferator-activated receptor gamma (Homo sapiens) (UniProt P37231); assay: qHTS assay to identify small molecule agonists of the peroxisome proliferator-activated receptor gamma (PPARg) signaling pathway (AID 743094; active = well fitted activation curve with a large enough effect in the signal ratio in the repeat runs, not every such curve was filed as active; the % refers to the signal ratio)
Procedure, shortened: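 Quantitative HTS agonist mode: stable HEK293H line with UAS-beta-lactamase reporter under PPARg control, 17 h compound exposure at 37C, fluorescence after 1 h FRET substrate loading at room temperature.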

Sequence of Peroxisome proliferator-activated receptor delta (Homo sapiens) (Q03181 whole entry, looked up): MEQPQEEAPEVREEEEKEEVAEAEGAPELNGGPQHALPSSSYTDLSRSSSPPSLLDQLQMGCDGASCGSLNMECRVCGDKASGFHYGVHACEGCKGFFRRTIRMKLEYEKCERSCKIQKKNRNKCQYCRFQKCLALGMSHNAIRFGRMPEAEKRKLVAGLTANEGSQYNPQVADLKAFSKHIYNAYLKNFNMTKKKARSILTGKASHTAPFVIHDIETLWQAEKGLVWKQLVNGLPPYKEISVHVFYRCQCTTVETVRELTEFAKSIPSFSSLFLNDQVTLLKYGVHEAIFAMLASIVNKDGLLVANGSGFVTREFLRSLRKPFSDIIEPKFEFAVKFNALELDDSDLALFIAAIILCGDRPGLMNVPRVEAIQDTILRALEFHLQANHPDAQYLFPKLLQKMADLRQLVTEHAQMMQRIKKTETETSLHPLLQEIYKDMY
Sequence of Vitamin D3 receptor (Homo sapiens) (P11473 whole entry, looked up): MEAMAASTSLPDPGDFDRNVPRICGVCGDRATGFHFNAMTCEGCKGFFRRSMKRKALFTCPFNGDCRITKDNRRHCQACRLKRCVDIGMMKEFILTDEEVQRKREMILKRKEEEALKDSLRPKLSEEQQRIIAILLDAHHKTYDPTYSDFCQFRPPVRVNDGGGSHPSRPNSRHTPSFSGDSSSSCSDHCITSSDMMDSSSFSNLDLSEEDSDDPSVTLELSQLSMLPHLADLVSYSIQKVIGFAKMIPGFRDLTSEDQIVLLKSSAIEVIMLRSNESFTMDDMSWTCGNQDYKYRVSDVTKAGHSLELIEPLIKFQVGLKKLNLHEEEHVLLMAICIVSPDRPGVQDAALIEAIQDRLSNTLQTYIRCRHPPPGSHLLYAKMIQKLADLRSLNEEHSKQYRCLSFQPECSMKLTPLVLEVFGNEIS
Sequence of Bile acid receptor (Homo sapiens) (Q96RI1 whole entry, looked up): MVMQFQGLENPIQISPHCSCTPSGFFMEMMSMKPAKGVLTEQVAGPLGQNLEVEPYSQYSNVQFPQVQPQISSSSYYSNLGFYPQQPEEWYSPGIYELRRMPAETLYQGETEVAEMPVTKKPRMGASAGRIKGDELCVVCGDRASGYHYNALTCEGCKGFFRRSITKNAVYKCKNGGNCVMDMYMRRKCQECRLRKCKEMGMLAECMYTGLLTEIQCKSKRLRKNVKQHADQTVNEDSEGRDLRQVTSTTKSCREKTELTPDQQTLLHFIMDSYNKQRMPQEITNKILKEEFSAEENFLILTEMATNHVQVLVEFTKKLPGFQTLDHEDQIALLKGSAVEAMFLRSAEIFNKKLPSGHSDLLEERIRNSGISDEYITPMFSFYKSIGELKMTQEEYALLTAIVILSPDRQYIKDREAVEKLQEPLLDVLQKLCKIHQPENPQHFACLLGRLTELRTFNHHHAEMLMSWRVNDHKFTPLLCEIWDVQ
Sequence of Peroxisome proliferator-activated receptor gamma (Homo sapiens) (P37231 whole entry, looked up): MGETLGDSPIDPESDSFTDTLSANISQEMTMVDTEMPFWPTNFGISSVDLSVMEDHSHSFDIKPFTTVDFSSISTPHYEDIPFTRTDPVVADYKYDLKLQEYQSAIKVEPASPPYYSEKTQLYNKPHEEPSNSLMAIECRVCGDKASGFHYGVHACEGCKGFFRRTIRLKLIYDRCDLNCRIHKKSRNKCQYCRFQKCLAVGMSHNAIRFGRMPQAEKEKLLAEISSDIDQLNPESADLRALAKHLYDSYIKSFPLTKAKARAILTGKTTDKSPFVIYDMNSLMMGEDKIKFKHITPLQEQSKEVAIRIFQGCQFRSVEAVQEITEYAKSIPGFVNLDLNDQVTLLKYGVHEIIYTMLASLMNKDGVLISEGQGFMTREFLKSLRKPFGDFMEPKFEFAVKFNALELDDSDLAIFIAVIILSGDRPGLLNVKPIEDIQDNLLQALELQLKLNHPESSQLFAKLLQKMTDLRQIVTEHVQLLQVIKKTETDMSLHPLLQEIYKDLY
Sequence of Aryl hydrocarbon receptor (Homo sapiens) (P35869 whole entry, looked up): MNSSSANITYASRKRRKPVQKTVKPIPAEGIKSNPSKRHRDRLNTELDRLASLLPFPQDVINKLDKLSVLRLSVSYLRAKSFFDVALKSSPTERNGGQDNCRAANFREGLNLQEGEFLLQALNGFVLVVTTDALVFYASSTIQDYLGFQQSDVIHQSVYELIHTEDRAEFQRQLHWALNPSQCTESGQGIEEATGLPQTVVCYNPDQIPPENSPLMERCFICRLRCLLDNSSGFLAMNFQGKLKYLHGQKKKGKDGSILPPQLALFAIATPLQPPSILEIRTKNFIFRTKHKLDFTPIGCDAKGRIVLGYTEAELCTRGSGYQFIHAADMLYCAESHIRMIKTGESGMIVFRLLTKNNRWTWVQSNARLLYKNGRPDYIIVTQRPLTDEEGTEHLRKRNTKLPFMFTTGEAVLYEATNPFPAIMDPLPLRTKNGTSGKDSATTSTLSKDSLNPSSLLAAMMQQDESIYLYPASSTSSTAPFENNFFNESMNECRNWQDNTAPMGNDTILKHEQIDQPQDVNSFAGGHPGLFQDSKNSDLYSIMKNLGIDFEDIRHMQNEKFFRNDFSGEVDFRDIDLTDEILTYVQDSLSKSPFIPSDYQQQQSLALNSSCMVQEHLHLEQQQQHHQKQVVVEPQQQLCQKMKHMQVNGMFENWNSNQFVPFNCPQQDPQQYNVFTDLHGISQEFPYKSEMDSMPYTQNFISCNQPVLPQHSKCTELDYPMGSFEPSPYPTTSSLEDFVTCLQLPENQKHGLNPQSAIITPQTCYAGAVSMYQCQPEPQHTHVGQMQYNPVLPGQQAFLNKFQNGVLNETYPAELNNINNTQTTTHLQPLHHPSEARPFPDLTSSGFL

| Compound | Potency [1] | Potency [2] | Potency [3] | Potency [4] | Potency [5] | Potency [6] | Potency [7] | outcome [8] | Potency [9] | Potency [10] | Potency [11] | outcome [12] | Potency [13] | outcome [14] | outcome [15] | Potency [16] | Potency [17] | outcome [18] | Potency [19] | outcome [20] |
| --- | --- | --- | --- | --- | --- | --- | --- | --- | --- | --- | --- | --- | --- | --- | --- | --- | --- | --- | --- | --- |
| N[C@@H]1C[C@H]1c1ccccc1 | inactive | inactive | inactive | inactive | inactive | inactive | inactive | inactive | inactive | inactive | inactive | inactive | inactive | inactive | inactive | – | – | – | – | – |
| CON(C)C(=O)Nc1ccc(Br)cc1 | inactive | inactive | inactive | inactive | inactive | – | inactive | inactive | inactive | inactive | inactive | – | inactive | inactive | – | inactive | – | – | – | – |
| C=CC=O | inactive | inactive | inactive | – | inactive | – | inactive | inactive | – | – | inactive | – | – | inactive | inactive | – | – | – | – | – |
| CN1C(=O)COc2c(C(=O)NC3CN4CCC3CC4)cc(Cl)cc21 (stereo not drawn) | inactive | inactive | inactive | inactive | inactive | inactive | inactive | inactive | inactive | inactive | inactive | – | inactive | inactive | inactive | – | – | – | – | – |
| COC[C@@H](NC(C)=O)C(=O)NCc1ccccc1 | – | – | inactive | inactive | inactive | inactive | inactive | inactive | inactive | inactive | inactive | – | inactive | inactive | – | – | inactive | – | – | – |
| CC[C@@H](CO)NC(=O)[C@@H]1C=C2c3cccc4c3c(cn4C)C[C@H]2N(C)C1 | – | inactive | inactive | inactive | inactive | inactive | inactive | inactive | inactive | inactive | inactive | – | – | inactive | inactive | inactive | inactive | inactive | – | – |
| O=c1[nH]c2ccccc2n1C1CCNCC1 | – | – | inactive | inactive | inactive | inactive | inactive | inactive | inactive | inactive | inactive | – | inactive | inactive | inactive | inactive | inactive | – | – | – |
| C(COCC1CO1)OCC1CO1 (stereo not drawn) | inactive | inactive | inactive | inactive | inactive | – | inactive | inactive | – | inactive | inactive | – | inactive | – | – | – | – | – | – | – |
| O=[N+]([O-])CCO | – | inactive | inactive | inactive | inactive | – | inactive | – | inactive | – | inactive | – | – | – | – | – | – | – | inactive | inactive |
| CCN1CCCC1CNC(=O)C(O)(c1ccccc1)c1ccccc1 (stereo not drawn) | – | – | inactive | inactive | inactive | – | inactive | – | inactive | – | inactive | – | – | inactive | inactive | – | inactive | inactive | – | – |
| CC(Cc1ccccc1)NCCn1cnc2c1c(=O)n(C)c(=O)n2C (stereo not drawn) | – | – | inactive | inactive | inactive | inactive | inactive | inactive | inactive | – | inactive | – | inactive | inactive | inactive | inactive | inactive | – | inactive | – |
| C=C(Cl)CSC(=S)N(CC)CC | 18.8 µM (active) | inactive | inactive | inactive | – | – | inactive | inactive | inactive | – | inactive | inactive | inactive | inactive | inactive | – | – | – | – | – |
| C1CN2CCC1CC2 | – | – | inactive | inactive | inactive | inactive | inactive | inactive | inactive | inactive | inactive | – | inactive | – | – | inactive | inactive | – | – | – |
| CCN(CCO)CCO | inactive | – | inactive | inactive | inactive | inactive | inactive | inactive | inactive | – | inactive | – | – | inactive | inactive | – | inactive | – | – | inactive |
| CC(C)(C)C(=O)C(Cl)Cl | – | inactive | – | inactive | inactive | inactive | inactive | inactive | inactive | inactive | inactive | – | – | inactive | inactive | – | – | – | – | – |
